DT40 TDP1 no CPT – qHTS for Inhibitors of human tyrosyl-DNA phosphodiesterase 1 (TDP1): qHTS in cells in absence of CPT; 420,000 compounds, 15% hits; Potency, µM (doses to about 46.2 µM), inactives show top-dose activity change, negative = growth inhibition, hits mostly inhibitors; AID 686978, 2013; DT40 Tdp1-/- hTDP1 cells, no CPT, ATP luminescence, 48 h; further: potency means the concentration at half of the fitted maximal effect; nearly all actives have a fitted effect of over 55% in size
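Readout: luminescence from CellTiter-Glo after 30 min in the dark at RT. Cells: DT40 Tdp1-/- with stable hTDP1, 400/well. Exposure: compounds alone, ≥48 hr, 37 °C.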
HT1080 IDH1KD tx – kills HT-1080 cells with IDH1 knockdown; HT-1080 IDH1 knockdown viability, ATP luminescence, 48 h; Potency, µM (titrated, usually from 46.1 µM), for the others: top-dose activity, negative = toxicity, actives largely listed as cytotoxic; 360,000 compounds, 2% hits;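 further: potency means the concentration at half of the fitted maximal effect; 0% = DMSO wells and -100% = cell-free medium wells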
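Using the IDH1-knockdown HT-1080 line run in the same batch and compound series as the NT line, viability after 48 h at 37 °C was determined by CellTiter-Glo luminescence and expressed as % activity.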
ELG1 DNA repair – ELG1-dependent DNA repair inhibition; AID 504467; HEK293T ELG1-luciferase reporter, luminescence, 16 h; DNA damage induced by 5-fluorouridine; Potency, µM (top dose mostly 46.1 µM), for the others: top-dose activity change, negative = inhibition, actives largely listed as inhibitors; 330,000 compounds, 2.3% hits; further: potency means the concentration at half of the fitted maximal effect; nearly all actives have a fitted effect of over 55% in size
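Luminescence from the luciferase reporter, measured 30 min after ONE-Glo reagent at room temperature, was the read-out. Beforehand, 2,000 cells per well were exposed for 16 hr at 37 °C to 5-fluorouridine together with compound or vehicle.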
DT40 TDP1 CPT – growth inhibition of DT40 Tdp1-/-;hTDP1 cells with camptothecin (screen for TDP1 inhibitors); AID 686979; 420,000 compounds, 12% hits; Potency, µM (titrated, usually from 46.2 µM), for the others: at the highest dose activity change, negative = growth inhibition, hits mostly inhibitors; chicken DT40 Tdp1-/-;hTDP1 cells + 20 nM CPT, ATP luminescence, 48 h; further: potency means the concentration at half of the fitted maximal effect; nearly all actives have a fitted effect of over 55% in size
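Cell growth measured by CellTiter-Glo luminescence after a minimum 48 h, 37 C compound exposure with 20 nM CPT in Tdp1-knockout DT40 cells stably expressing hTDP1, seeded 400/well; qHTS titration format.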
HT1080NT lethal – kills 2HG-producing HT-1080-NT fibrosarcoma cells; Potency, µM (highest dose often 46.1 µM), inactives show top-dose activity, negative = less viability, most hits filed as cytotoxic; 360,000 compounds, 1.6% hits; AID 686970; HT-1080-NT fibrosarcoma viability, CellTiter-Glo ATP luminescence, 48 h;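 further: NT is the 2HG producing partner of a matched IDH1 knockdown line; potency means the concentration at half of the fitted maximal effect; 0% = DMSO-treated cells and -100% = media-only wells without cells; nearly all actives have a fitted effect of over 55% in size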
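HT-1080-NT; 750 cells/well; 5% FBS RPMI; 48 h compound, 37 degrees C; CellTiter-Glo luminescence; curve fitting and curve-class assignment.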
IL-1B inflam inh – blocks inflammasome-driven IL-1 beta release; THP-1 LPS/ATP IL-1B secretion, AlphaLISA, 16 h; active compounds read low; activity change, % at 57.5 µM; 360,000 compounds, 4.7% hits; AID 743279; in the data active means activity change below about -50%; inconclusive means mostly about -30% to -49%
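THP-1 cells pretreated 1 hr with compounds (up to 57.5 uM final), then stimulated with LPS (250 ng/mL final) plus ATP (1.25 mM final); secreted IL-1B measured by AlphaLISA after 16 hr, decreased signal indicating inhibition.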
Starred values were filed as active, the others as inactive; ? = inconclusive; nt = no result given; [ ] = remark or other dose. Hits are enriched below; roughly 19% of the tested compounds scored in any of these assays. Unless noted, the call rests on the fitted dose curve; in most records, active means well fitted curve in the direction sought with a large enough effect; inconclusive means small, poorly fitted or top-dose-only effect, or another doubt; inactive means no such curve, though single readings can be large; an effect the other way counts as inactive or inconclusive. Unless noted, on the % scale 0 is the no-effect control and ±100 the full control effect.

SMILES | DT40 TDP1 no CPT | HT1080 IDH1KD tx | ELG1 DNA repair | DT40 TDP1 CPT | HT1080NT lethal | IL-1B inflam inh
CCn1cc(C(=O)N2CCN(c3cc(Cl)ccc3C)CC2)c(=O)c2cc(S(=O)(=O)N3CCOCC3)ccc21 | ? | nt | nt | -9% | nt | nt
COC(=O)CC1C(=O)NC2CCCCC2N1C(=O)CCl (stereo not given) | 15µM* | ? | ? | ? | ? | -62*
O=C(NC(=S)N1CCN(c2ccc(Cl)cc2[N+](=O)[O-])CC1)c1cccs1 | 21µM* | -4% | 11% | 9.2µM* | -3% | 26
CCOC(=O)c1c(NC(=O)c2cc(=O)c3c(C)cc(C)cc3o2)sc(C(C)=O)c1C | -21% | nt | nt | 9% | nt | nt
O=C(OCC(=O)N1CCN(c2ccccc2)CC1)C1CCCN1S(=O)(=O)c1ccc(Cl)cc1 (stereo not given) | 21µM* | 1% | 13% | ? | 3% | 7
CCC1CCCCN1C(=O)COc1ccc(S(=O)(=O)N2CCOCC2)cc1Cl (stereo not given) | -12% | 4% | 3% | -23% | 1% | 5
CNC(=O)C1CC(=O)N(CCc2ccc(C)cc2)C1 (stereo not given) | -7% | 17% | -2% | 8% | 2% | -1
CS(=O)(=O)N(CC(=O)N1CCN(c2ccccc2)CC1)c1ccc(Cl)c(C(F)(F)F)c1 | ? | -19% | ? | ? | -9% | 0
CCN(CC)CCn1c2ccccc2c2nc3ccc([N+](=O)[O-])cc3cc21 | 4.6µM* | -30% | ? | 8.2µM* | -28% | -16
Cc1c(C(=O)N2CCCCC2)sc2ncnc(NCCN(C)C)c12 | 2% | nt | nt | 17% | nt | nt
CCCC(=O)Nc1cccc(-c2nc3cc(C)c(C)cc3o2)c1C | -11% | nt | nt | 2% | nt | nt
CC(Oc1ccccc1)C(=O)Nc1ccc(C(=O)OCc2cc(=O)n3nc(C(C)C)sc3n2)cc1 (stereo not given) | -25% | nt | nt | 4% | nt | nt
CC/C(=C\c1oc2cc3ccccc3cc2[n+]1CC)Nc1ccccc1 | 13µM* | ? | -10% | 4.6µM* | -29% | -107*
Cc1ccc(S(=O)(=O)CC(=O)N2CCCCCC2)cc1 | -8% | -1% | 19% | -18% | 0% | -2
CCc1ccc(NC(=O)N2CCN(c3ccc(F)cc3)CC2)cc1 | 26µM* | 1% | -2% | ? | -4% | -20
NC(Cc1cnc[nH]1)c1csc(Nc2ccc(C(F)(F)F)cn2)n1 (stereo not given) | -26% | 0% | nt | -21% | 0% | 22
Cc1nnc(SCC(=O)Nc2cccc(Cl)c2)n1CC1CCCO1 (stereo not given) | 1% | 7% | 12% | 0% | 15% | -9
COc1ccc(C(=O)NNS(=O)(=O)c2ccccc2)cc1OC | 11% | 0% | -5% | -11% | -1% | -1
COc1ccc(/C(C)=N/NC(=O)CNC(=O)CCc2ccccc2)c(OC)c1 | 18µM* | ? | -7% | ? | ? | 28
O=C(COc1ccc(/C=N/NC(=O)c2cc3ccccc3o2)cc1Br)Nc1ccccc1 | 18µM* | -2% | ? | 18µM* | -25% | -117*
CCOC(=O)c1ccc2ncc(C(=O)OCC)c(NCCc3ccc(OC)c(OC)c3)c2c1 | 15µM* | nt | nt | 26µM* | nt | nt
O=C1ON=C(c2ccccc2)/C1=C/c1ccc(OS(=O)(=O)c2ccccc2)cc1 | ? | -3% | 16% | -27% | -2% | 9
COc1cc(C(O)c2nc(-c3ccc(N(C)C)cc3)cs2)ccc1F (stereo not given) | 23µM* | ? | nt | 16µM* | -1% | -62*
CCOC(=O)C1(CC2CC2)CCN(C(=O)c2cccnc2C)CC1 | ? | -3% | 22% | -21% | -5% | 24
Cc1ccc2cccc(Oc3nnnn3-c3ccccc3)c2n1 | -28% | -8% | 9% | -16% | -7% | 2
SMILES | DT40 TDP1 no CPT | HT1080 IDH1KD tx | ELG1 DNA repair | DT40 TDP1 CPT | HT1080NT lethal | IL-1B inflam inh
COc1ccc(-c2cc(-c3c(O)c(OC)c4occc4c3OC)[nH]n2)cc1OC | 21µM* | ? | 26µM* | ? | ? | -63*
CC(=O)NCC1(c2ccccc2)CCN(CCCC(=O)c2ccc(F)cc2)CC1 | -2% | 5% | nt | 8% | 2% | -5
Cc1nc2ccn(Cc3ccco3)c(=O)c2cc1C(=O)NCc1ccc(F)cc1 | -23% | nt | nt | -11% | nt | nt
Cc1ccccc1NC(=O)Cc1nc(COC(=O)Cc2cccc(C(F)(F)F)c2)cs1 | ? | 6% | nt | ? | 7% | 16
CCCN(CCC)C(=O)Cn1c(=O)n(-c2cccc(C(F)(F)F)c2)c(=O)c2c(C)c(C)sc21 | 21µM* | nt | nt | 23µM* | nt | nt
C=CCOc1c(Br)cc(CNc2ccc(NC(=O)C(C)C)c(OC)c2)cc1OC | 18µM* | ? | -7% | ? | ? | -3
CCOc1ccc(CNC(=O)c2ccc3c(c2)N(Cc2ccccc2)CCS3)cc1 | 13µM* | nt | nt | ? | nt | nt
COc1ccc(N(C)S(=O)(=O)c2ccc(Cl)c(C(=O)NNC(=O)c3ccccc3O)c2)cc1 | -25% | -21% | -9% | 1% | -29% | 35

Assay outcomes (PubChem)
